In all, about 2,200 compounds went through this assay and about 530 (24%) were called active. A selection follows. Entries with a potency or affinity are not part of this list. A number with no mark means an inactive call.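 The calls were made as follows: active = inhibition above a set limit at one or more concentrations of the dose series; inactive = inhibition under that limit at every dose.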
assay: S. Typhimurium nonspecific reporter signal inhibition – Salmonella Typhimurium, GFP fluorescence, counter-screen for PhoP regulon inhibitor project, dose response (AID 2401); conditions: 4 h; series mostly up to 150 µM; inhibition: at the top concentration;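 also: S. typhimurium with Mg-insensitive nmpC-GFP reporter grown at 10 µM Mg2+; drop in reporter fluorescence reflects general culture growth inhibition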

Structure (SMILES) | inhibition
CCOC(=O)c1sc(NC(=O)Nc2ccc(Cl)cc2)cc1C | -2.19%
CCc1ccc2[nH]c(=O)c(CN(Cc3ccccc3)C(=O)Nc3ccccc3OC)cc2c1 | -16.5%
COc1ccccc1NC(=S)NC(=O)C(C)(C)C | -16.6%
COc1ccccc1N1CCN(C(=O)c2cccc3c(=O)c(C)c(-c4ccccc4)oc23)CC1 | -10.7%
CCN1C(=O)N/C(=C/c2ccc(Sc3ccc(C)cc3)o2)C1=O | 16.1%
CC(=O)c1cccc(NC(=O)Nc2cc3sccc3n2C)c1 | 15.5%
COc1cc(C2SCC(=O)N2c2nnc(C34CC5CC(CC(C5)C3)C4)s2)cc(OC)c1OC (stereo not drawn) | -11.2%
Brc1ccc(OCCn2ccnc2)cc1 | 22.6%
CCCCNC(=O)OC1CCS(=O)(=O)C1 (stereo not drawn) | -14.7%
O=c1c(Cl)c(Cl)cnn1Cc1ccccc1Cl | -23.5%
Cc1ccc(S(=O)(=O)N(CC(=O)N=Nc2c(O)[nH]c3ccccc23)c2ccc(C)c(C)c2)cc1 | 1.85%
Cc1ccccc1C(=O)N(C)Cc1ccccc1 | -13.5%
CCc1nc2cc(Cl)c(Cl)cc2[nH]1 | 25.5%
Cc1ccc(S(=O)(=O)c2cn(Cc3ccc(F)cc3)c3cc4c(cc3c2=O)OCO4)cc1 | 11.5%
O=C(Cn1nc(Cc2cccnc2)c2ccccc2c1=O)NCc1ccc2c(c1)OCO2 | -18.9%
O=C(O)c1cc(NCc2ccc3c(c2)OCO3)ccc1N1CCOCC1 | -11.9%
CCn1cc(C(=O)O)c(=O)c2cc(Br)ccc21 | 26.6%
COc1ccc(OC)c(-c2cc(C(=O)Nc3c(C)nn(Cc4ccccc4)c3C)no2)c1 | 9.76%
CCS(=O)(=O)Nc1cc(C(=O)OC)ccc1C(=O)OC | -28.1%
Cn1nnnc1SCC(=O)NC1CCCCC1 | -26.8%
COC(=O)c1ccc(NC(=S)Nc2ccc3ccccc3c2)cc1 | 0.98%
Cc1nn2c(=O)cc(CSc3nc4ccccc4[nH]3)nc2s1 | -16.9%
CCn1ncc(/C=C/C(=O)NCc2cn(C)nc2C)c1C | -28%

Structure (SMILES) | inhibition
COc1ccc(S(=O)(=O)N2CCN(Cc3ccccc3)CC2)cc1 | -13.4%
CCN(CC)S(=O)(=O)c1ccc2[nH]cc(C(=O)NCCc3ccccc3)c(=O)c2c1 | -2.33%
CN(c1ccccc1)S(=O)(=O)c1ccc(C(=O)Nc2nnc(-c3ccc(F)cc3)o2)cc1 | 3.22%
Cc1ccc(C)c(NC(=O)C(Sc2nnc(-c3cccs3)o2)c2ccccc2)c1 (stereo not drawn) | 13.8%
Oc1ccc(Br)cc1-c1nc2cnccn2c1NC1CCCCC1 | -17.6%
O=C(Nc1ccccn1)NC1CCCCC1 | -23.9%
COc1ccc(N2C(=O)C3CCCN3C2c2cccc(C)c2)cc1Cl (stereo not drawn) | -11.8%
O=C(/C=C/c1ccco1)N/C(=C\c1ccccc1)C(=O)NCCc1nc2ccccc2[nH]1 | 7.59%
Cc1ccccc1Nc1nnc(SCC(=O)NC2CCCc3ccccc32)s1 (stereo not drawn) | 7.38%
CC(C(=O)NC1CCCc2ccccc21)N1CCN(Cc2ccc3c(c2)OCO3)CC1 (stereo not drawn) | 16.4%
Cc1ccc(CNc2oc(-c3cccs3)nc2C#N)cc1 | -1.55%
CN(CC(=O)N1CCN(c2ccccn2)CC1)S(=O)(=O)c1ccc2ccccc2c1 | -0.24%
COc1ccc(C2C(C#N)=C(N)OC3=C2C(=O)CCC3)cc1Cn1cc([N+](=O)[O-])cn1 (stereo not drawn) | 12.2%
COc1ccc(Nc2nnc(SCc3cn4c(C)cccc4n3)s2)cc1 | 15.9%
Cc1cc(N/N=C/c2cccc(Cl)c2)nc(NCc2ccccc2)n1 | -33%
Clc1ccc(Nc2ccc(NCc3ccccc3)nn2)cc1 | 33.6%
Cc1ccc(NC(=O)CSc2nnc(C3CCCCC3)n2N)cc1F | -18.6%
CCOc1ccc2nc(COC(=O)c3ccco3)c(C(C)=O)[n+]([O-])c2c1 | -18.2%
O=C(Nc1ccc(Br)cc1)c1ccc(F)c(S(=O)(=O)NCc2cccs2)c1 | -27.7%
NCCCCCc1nnc(SCc2ccc(Cl)c(Cl)c2)o1 | 1.67%
O=C(Cn1cc[n+](CC(=O)c2ccccc2)c1)c1ccccc1 | -18.9%
CC(C)(C)c1n[nH]c(=S)n(/N=C/c2cccs2)c1=O | -21.7%
N#CC1=C(N)SC(N)=C(C#N)C1c1ccc([N+](=O)[O-])cc1 | -16.9%

Structure (SMILES) | inhibition
Cc1cc(Oc2ccc(-c3nnc(-c4ccccc4)o3)cc2[N+](=O)[O-])ccc1Cl | -20.9%
Cc1ccccc1OCCSCc1nc2ccccc2[nH]1 | 17.8%
O=C(CCN1C(=O)c2ccccc2S1(=O)=O)Nc1ccc2c(c1)OCCO2 | -18.3%
COc1ccc(OC)c(S(=O)(=O)N2c3cc(F)ccc3CCC2C)c1 (stereo not drawn) | -21.7%
O=C(NNc1c2ccccc2nc2ccccc12)c1cccc(O)c1 | 17.4%
CC1(C)CC(=O)c2c(nc3ccccc3c2N)C1 | 9.98%
Nc1nnc(SCc2ccc(F)cc2Cl)s1 | -55%
CNC(=O)CN(c1ccc(F)cc1)S(=O)(=O)c1cc(C)ccc1OC | -28.5%
CN1CCCC(OC(=O)CCCC(=O)OC2CCCN(C)C2)C1 (stereo not drawn) | -24.7%
Cc1ccc2[nH]c3c(=O)n(CCc4cnc[nH]4)cnc3c2c1 | -30.1%
Cc1ccc(C(=O)COC(=O)CNS(=O)(=O)c2ccccc2)cc1[N+](=O)[O-] | -25.7%
CC(C)n1cc(C(=O)N2CCCC(N3CCN(c4ccc(F)cc4)CC3)C2)cn1 (stereo not drawn) | -29.9%
CCn1cc(C(C)(C)C)c(C#N)c1NC(C)=O | -3.54%
O=C(NC1CCCCC1)n1c(=O)oc2ccc(Cl)cc21 | 31.2%
O=C(CCN1C(=O)C2C3C=CC(C3)C2C1=O)N1CCN(c2cccc(Cl)c2)CC1 (stereo not drawn) | -20.2%
Cc1cccc(OCC(=O)N(Cc2cccs2)C2CCS(=O)(=O)C2)c1C (stereo not drawn) | -19.3%
CC(C)OC(=O)c1ccc(NC(=O)c2ccccc2)cc1 | -13.3%
CC(C)Oc1cccc(C(=O)NC(=S)Nc2ccccc2)c1 | -26%
COc1ccc(Oc2coc3cc(OC(=O)c4cccs4)ccc3c2=O)cc1 | -16.5%
COC(=O)c1ccc(NC(=O)c2ccc(N(C)S(C)(=O)=O)cc2)cc1 | -11.4%
O=C(CCCCCNc1nc(=S)[nH]c2ccccc12)NCCc1c[nH]c2ccccc12 | -31.1%
O=C(NNC(=O)c1ccccc1-n1cccc1)c1ccc(Cl)c(Cl)c1 | -29.7%
Cc1ccccc1NC(=S)N(CCCN1CCOCC1)Cc1ccccn1 | -8.55%

Structure (SMILES) | inhibition
CCOc1ccc(/C=N/O)cc1 | -9.74%
CCOc1ccc(CCNC(=O)c2cc3sc(Cl)cc3n2C)cc1OCC | -12.1%
CCN1CCN(C(=O)c2ccc(COc3ccc(Cl)cc3)o2)CC1 | -14.7%
COc1ccc(C)cc1C(=O)CCC(=O)Nc1ccccc1N1CCOCC1 | -8.09%
C#CCOc1ccc(/C=N/O)cc1Cl | -5%
COc1ccc(C(C(=O)NC2CCCC2)N(C(=O)c2ccoc2C)c2cc(C)cc(C)c2)cc1 (stereo not drawn) | -8.71%
COc1ccc(NS(=O)(=O)c2cc(C)ccc2NC(=O)c2cc(C)oc2C)cc1 | -4.38%
Cc1cc2oc(=O)cc(CSc3nc(N)cc(N)n3)c2cc1C | -31.2%
O=C(CSc1nncs1)Nc1ccc2c(c1)OCCO2 | -24.4%
CCOc1ccc(OCc2ccc(C(=O)N3CCc4ccccc4C3)o2)cc1 | -19%
Cc1cc(C(=O)NCc2cccs2)cs1 | -11.6%
COc1ccc2[nH]c(S(=O)Cc3ncc(C)c(OC)c3C)nc2c1 (stereo not drawn) | -33.3%
Cc1ccc(C(C)C)c(OCC(=O)Nn2c(=O)[nH]c3ccccc3c2=O)c1 | -26.8%
O=C(NC1CC1)C1=NOC(CNc2ncc(C(F)(F)F)cc2Cl)C1 (stereo not drawn) | -15%
O=C(Cc1n[nH]c(=O)c2ccccc12)OCC(=O)c1ccc2c(c1)OCCO2 | 21.7%
c1ccc(Cc2nnc(-c3ccccc3)o2)cc1 | -23.2%
Oc1ccccc1CN1CCCN(Cc2ccccc2O)C1 | -20.8%
CC(C)Cc1oc(C(=O)O)cc1CN1CCOCC1 | 3.36%
COc1ccc(NC(=O)CN2CCCCC2)c([N+](=O)[O-])c1 | -10.1%
CC(C)(C)c1ccc(C(=O)NC(=S)NCc2cccnc2)cc1 | -17.4%
O=C(Nc1nc2cc3c(cc2s1)OCO3)C1=COCCO1 | -4.16%
CCOc1ccc(CSC(CC(=O)O)C(=O)O)cc1 (stereo not drawn) | -4.91%
O=C(CSc1ncnc2ccccc12)Nc1cc(S(=O)(=O)N2CCCCC2)ccc1Cl | 19.2%

Structure (SMILES) | inhibition
Cc1ccc(CCNC(=O)C2CCN(S(=O)(=O)N3CCCC3)CC2)cc1 | -28.9%
COc1ccc(CCNC(=O)c2ccc(CN3CCOCC3)cc2)cc1 | 15.6%
COc1ccc(C(=O)Oc2c(CN3CCOCC3)cc(Cl)c3cccnc23)cc1 | -5.79%
N#Cc1ccc(COC(=O)c2ccc3c(=O)[nH]c(CN4CCOCC4)nc3c2)cc1 | -22.3%
COc1ccc(CN2CCOCC2)cc1Br | -7.96%
COc1ccc(C2C(C(=O)c3cccs3)=C(O)C(=O)N2c2nnc(C)s2)cc1OC (stereo not drawn) | -21.4%
CCC(CC)C(=O)Nc1cccc(C(=O)N2CCCC2)c1 | -16.5%
c1ccn2c(CNc3ncnc4sccc34)nnc2c1 | -28%
Cc1cc(C)c2cc(CN(Cc3cccnc3)C(=O)c3ccc(F)cc3)c(Cl)nc2c1 | -19.2%
c1ccc(C2(CNc3ccccn3)CCCC2)cc1 | 0.11%
O=c1[nH]c(CSc2ncc(-c3ccc(F)cc3)n2Cc2ccco2)nc2ccccc12 | -10.5%
CC(C)(C)C1CCC2(CC1)Nc1cccc3cccc(c13)N2 | 15.8%
CCn1c2ccccc2c2cc(NC(=O)C(C)Oc3ccccc3)ccc21 (stereo not drawn) | -20%
COc1cccc(N(C(=O)c2ccco2)c2nc(-c3sc(NC(=O)c4ccco4)nc3C)cs2)c1 | 25.6%
Cc1ccc(Nc2nc(N)nc(CC#N)n2)cc1 | -12.2%
CCCCCC(=O)Nc1ccc2ccccc2c1 | -15.9%
C/C(CC(=O)Nc1ccc(Cl)c(C(F)(F)F)c1)=N\NC(=O)c1cccc(O)c1 | 7.3%
CC1CC(C)CN(CCCNC(=O)C2CCC(=O)N2C2CCCC2)C1 (stereo not drawn) | -29.9%
Cc1ccc(NC2CC(=O)N(Cc3ccccc3)C2=O)cc1 (stereo not drawn) | -22.2%
Cc1ccc(-n2nc(-c3ccc(N)cc3)cc2N)cc1 | 8.99%
CC(C)=CCN1CCN(Cc2ccoc2)CC1CCO (stereo not drawn) | -13.7%

Source: PubChem BioAssay AID2401 (Southern Research Specialized Biocontainment Screening …, 2010)
